Out of some 13,000 compounds screened, about 3,200 (25%) showed an effect of 50% or more. Some of the results follow.

The test has as its system P. falciparum stage V gametocytes. Set-up: BacTiter-Glo ATP luminescence viability of purified stage V gametocytes in 384-well plates, per cent inhibition versus DMSO. Particulars: 48 h, 5 µM; inhibitor.
As usually defined, the % Inhibition is the change of the read-out against control, counted positive when it falls. Turning to `c1cc(CNCCc2ccncc2)cc(-c2csc(-c3nc4ccccc4[nH]3)c2)c1` [TCMDC-132841], the “% Inhibition” value amounted to -33.89%.

As for `O=C(NC1CCN(Cc2ccccc2)CC1)c1ccc(-c2nc3cc(Cl)c(F)cc3[nH]2)cc1` [TCMDC-140093], the “% Inhibition” value came out at -50.28%. In the case of `CCN(CC)CCCNC(=O)/C(=C/C=C/c1cc2cc(Cl)c(Cl)cc2[nH]1)OC` [TCMDC-139008] it was 50.29%.

Regarding `C[C@H](Nc1c(Nc2ccc3[nH]ccc3c2)c(=O)c1=O)C1CCCCC1` [TCMDC-138193], the “% Inhibition” value is listed as -95.47%. In the case of `c1ccc(CNCc2ccc(-c3cccc(-c4nc5ccccc5[nH]4)c3)cc2)cc1` [TCMDC-132545] it was 18.29%; in that of `Clc1ccccc1CN1CCC(NCc2cccc(-n3ccnc3)c2)CC1` [TCMDC-141672], 86.45%; in that of `COc1cccc(CN2CCC3(CC2)CN(C(=O)Nc2ccc(Cl)c(Cl)c2)C3)c1` [TCMDC-136484], -4.115%. The value for `O=C(N[C@H]1CCN(CCc2ccc(O[C@H]3CCNC3)cc2)C1)c1ccc(Cl)c(Cl)c1` [TCMDC-141066] was 34.25%; that for `OCC1CCN(Cc2cccc(-c3ccc(-c4nc5ccc(F)cc5[nH]4)cc3)c2)CC1` [TCMDC-133934] was -11.78%.

In the case of `c1ccc(Nc2nc(-c3ccccn3)cs2)nc1` [TCMDC-124275], the “% Inhibition” value is 108.4%. In the case of `O=S(=O)(Nc1cccc(CCN2CCCCC2CCN2CCCC2)c1)c1ccc2ccccc2c1` (stereo not shown) [TCMDC-134091] it was 64.43%; in that of `CCCc1cc(Cc2cnc(N)nc2N)cc(CC)c1O` [TCMDC-138059], -83.65%.

For the compound `Cc1[nH]c(C)c(-c2ccc(Oc3ccc(OC(F)(F)F)cc3)cc2)c(=O)c1I` [TCMDC-137387], the “% Inhibition” value is on record as 20.63%. In the case of `CN(C)CCOc1cc(NC(=O)Nc2ccc3c(c2)CCCC3=O)ccc1I` [TCMDC-139187] it was -8.397%; in that of `Cc1ccc(NC(C)C(=O)Nc2ccccc2)cc1S(=O)(=O)N1CCCCCC1` (stereo not shown) [TCMDC-124868], -63.29%. For the compound `O=C(/C=C/c1ccc(Cl)c(Cl)c1)NCCCCCN1CCCN(C(=S)Nc2ccc(Cl)cc2)CC1` [TCMDC-135893], the “% Inhibition” value is 2.458%.

As for `c1ccc(Oc2ccc(Nc3ccnc4cc(-c5ccc(CNCCN6CCOCC6)o5)ccc34)cc2)cc1` [TCMDC-138398], the “% Inhibition” value is reported as 12.11%. For the compound `COc1cccc(NC(=O)Nc2c(-c3cccc(C(F)(F)F)c3)c(C(F)(F)F)nn2C)c1` [TCMDC-124575], the “% Inhibition” value is reported as 19.24%. In the case of `CCOc1ccc(Br)cc1/C=C/C(=O)Nc1ccc2c(c1)CCCN(C)C2` [TCMDC-134049] it was 5.79%. The value for `Cc1ccc(C)c(NC(=O)NCCNc2ccnc(Nc3ccc(F)cc3)n2)c1` [TCMDC-133638] was 7.929%; that for `N=C(N=C(NCCCCCCNC(=NC(=N)NCc1ccc(Cl)c(Cl)c1)N1CCCCC1)N1CCCCC1)NCc1ccc(Cl)c(Cl)c1` [TCMDC-131816] was 118.5%; that for `Cc1cc(O)c(CN(C)Cc2ccc3c(c2)OCO3)cc1C(C)C` [TCMDC-124881] was 27%.

On to `COc1cc2nc(NCCc3ccccc3)nc(NCc3nccs3)c2cc1OC` [TCMDC-135436], for which the “% Inhibition” value was 24.41%.

Regarding `CC(=O)Nc1ccc(C2NC(=O)NC(c3ccccc3)=C2c2nc3ccccc3s2)cc1` (stereo not shown) [TCMDC-124535], the “% Inhibition” value was determined as -96.89%. In the case of `CC(C)C1C(=O)N(S(C)(=O)=O)C2CCN(C(=O)c3ccc(CN4CCCCC4)c([N+](=O)[O-])c3)C12` (stereo not drawn) [TCMDC-138195] it was 96.13%. Consider `CCNc1cc(C(=O)N[C@@H](Cc2ccc(Cl)cc2)[C@H](O)CNC2CCCCC2)cc(N2CCCCS2(=O)=O)c1` [TCMDC-135201], for which the “% Inhibition” value was 29.54%. The value for `CCOc1ccc(C2CCN(CCCCNC(=O)c3ccc(NC(=O)c4ccc(Cl)cc4)cc3)CC2)c(Cl)c1` [TCMDC-138365] was 58.19%; that for `O=C(N[C@@H](CC1CCCCC1)C(=O)NCCN1CCCC1)c1ccc(O)c(-c2cccc(C(F)(F)F)c2)c1` [TCMDC-140811] was 39%; that for `CC(C)C[C@H](NC(=O)c1cc2ccccc2s1)C(=O)N[C@H]1CCN(Cc2ccc(OC[C@@H]3CCCN3C)c3ccccc23)C1` [TCMDC-140290] was 74.51%. The value for `CCCCCN1C(=O)N(c2ccc(Cl)c(Cl)c2)C(N(O)C(=O)Nc2ccc(Cl)c(Cl)c2)C1(C)C` (stereo not shown) [TCMDC-124134] was 67.16%.

Take `COc1ccc2nccc([C@@H](O)CN3CCC(NCc4nc5c(C#N)cccc5[nH]4)CC3)c2c1` [TCMDC-141116]: the “% Inhibition” value is reported as -34.83%.

For `COc1cccc(-c2ccc3c(-c4cccc(NC(C)=O)c4)cnc(N)c3c2)c1` [TCMDC-134562], the “% Inhibition” value worked out at 29.05%. `COCCN1CCC(CN(C)CC(C)(C)c2nc(-c3ccc(Cl)c(O)c3)c(-c3ccncc3)[nH]2)CC1` [TCMDC-140899]: the “% Inhibition” value was -71.13%. Regarding `COc1ccc(S(=O)(=O)NCCC2CCN(CCCCCNC(=O)C=Cc3ccc(Cl)c(Cl)c3)CC2)cc1` [TCMDC-139584], the “% Inhibition” value is on record as 28.62%.

The values are drawn from article PMC4552634, “A New Set of Chemical Starting Points with Plasmodium falciparum Transmission-Blocking Potential for Antimalarial Drug Discovery” (PLoS ONE, 2015).
